# Assay outcomes (PubChem)
# Most compounds without a hit are left out; they make up all but 3.6% or so of the library.
# NFkB transloc pot: enhances IL-1B driven NFkB nuclear translocation; HUVEC IL-1B NFkB p65 nuclear translocation imaging; activation, % at 2 µM; 0.3% of 94,000 active; AID 819;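 active = activation above 40%, about the mean plus 3 SD, also judged a hit on visual image review; inconclusive = activation above 40% but not a hit on visual review; inactive = activation not above 40% and no visual hit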;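 note: percent activation is computed from the nuclear over cytoplasmic p65 intensity ratio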
# IL1B cytotox: HUVEC cytotoxicity counter-screen, IL-1B stimulated; HUVEC cell count loss, Hoechst imaging; cell count reduction, % at 2 µM; 0.41% of 94,000 active; AID 845;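 active = cell count reduction more than 3 SD above the screen-wide mean, cut at about 70% in these data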;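 note: normalized per plate to untreated control cells as the no-loss baseline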
# ERa SRC1 inh: blocks coactivator binding to human estrogen receptor alpha; 1.7% of 86,000 active; inhibition, % at 25.6 µM; P03372; TR-FRET ER-alpha LBD / SRC-1 peptide, estradiol-bound; in the data active = inhibition above about 50%;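 note: 0% = receptor plus peptide control and 100% = peptide only without receptor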
# Target sequence (P03372 whole entry, looked up, the tested form may be a part): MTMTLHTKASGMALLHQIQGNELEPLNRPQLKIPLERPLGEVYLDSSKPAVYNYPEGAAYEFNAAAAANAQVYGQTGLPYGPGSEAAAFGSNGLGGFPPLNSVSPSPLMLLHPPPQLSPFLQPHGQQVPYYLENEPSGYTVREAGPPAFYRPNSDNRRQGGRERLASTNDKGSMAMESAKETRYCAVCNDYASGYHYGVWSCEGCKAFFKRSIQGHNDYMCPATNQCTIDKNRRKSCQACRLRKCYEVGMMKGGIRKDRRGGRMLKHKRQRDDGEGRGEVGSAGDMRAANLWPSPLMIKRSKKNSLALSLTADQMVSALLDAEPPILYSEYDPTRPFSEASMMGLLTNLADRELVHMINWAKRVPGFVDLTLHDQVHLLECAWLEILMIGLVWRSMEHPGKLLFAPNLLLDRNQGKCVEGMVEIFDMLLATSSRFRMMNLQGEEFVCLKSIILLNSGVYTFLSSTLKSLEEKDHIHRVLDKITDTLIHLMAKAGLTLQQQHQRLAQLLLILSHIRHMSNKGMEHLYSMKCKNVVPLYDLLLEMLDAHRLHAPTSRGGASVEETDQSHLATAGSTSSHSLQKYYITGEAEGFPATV
# ERa coact pot: ER-alpha (human) coactivator binding potentiation. P03372. TR-FRET ERalpha-LBD/SRC-Cy5 coactivator binding, 2 h; 100 = basal binding, no effect. coactivator binding (% of control), % at 25.6 µM. 1.3% of 86,000 active; in the data active = activity above about 200%;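 note: binding measured in presence of low estradiol as agonist stimulus; 0% = peptide alone without receptor and 100% = receptor with peptide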
# NFkB transloc inh: blocks IL-1B driven NFkB nuclear translocation in HUVEC cells; HUVEC IL-1B NFkB p65 nuclear translocation imaging; inhibition, % at 2 µM; 0.43% of 94,000 active;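 active = inhibition above about 30% together with a positive call from visual inspection of the well image, limit read from the data; inconclusive = inhibition above a set limit but visual check negative; inactive = inhibition not above a set limit, visual check negative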;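 note: nuclear over cytoplasmic p65 intensity ratio measured by imaging; 0% = IL-1B stimulated DMSO wells and 100% = unstimulated DMSO wells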
# ERb coact inh: ER-beta (human) coactivator binding inhibition | Q92731 | TR-FRET ER-beta LBD / SRC1-Cy5 peptide binding; receptor agonist-loaded with 1 µM estradiol | inhibition, % at 25.6 µM | 1.3% of 86,000 active;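 active = compounds whose percent inhibition of the receptor-coactivator binding signal exceeds about 50% in the single-dose screen, limit read from the data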;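 note: 0% = receptor plus peptide wells without compound and 100% = peptide-only wells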
# * = called active by the depositor; ? = inconclusive; . = no result given; [ ] = remark or other dose.
SMILES,NFkB transloc pot,IL1B cytotox,ERa SRC1 inh,ERa coact pot,NFkB transloc inh,ERb coact inh
Nc1c(C(=O)NCc2ccco2)c2nc3ccccc3nc2n1Cc1ccc(F)cc1,15,21,42,50,-15,25
COC(=O)C(O)(c1ccc(N(C)C(=O)OC(C)C)cc1)C(F)(F)F (configuration not stated),6,-6,4,101,-6,68*
O=C(c1ccc2nc(-c3ccco3)c(-c3ccco3)nc2c1)N1CCC2(CC1)OCCO2,.,.,56*[fluorescence artefact?],39,.,76*[fluorescence artefact?]
CCOc1ccccc1-n1c(O)c(C=Nc2ccc(N(CC)CC)cc2)c(=O)[nH]c1=O,.,.,62*[fluorescence artefact?],91,.,33
O=c1c2ccccc2nc(-c2ccco2)n1-c1ccccn1,4,3,1,127,-4,-1
CCOP(=O)(OCC)C(NC(=O)C(C)C)C(Cl)(Cl)Cl (configuration not stated),3,-10,14,101,-4,-11
C=CCOc1ccc(CC2C(=O)N(C)C(=O)N(C)C2=O)cc1,16,-49,57*,97,-16,37
O=C(CNS(=O)(=O)c1ccc(Br)s1)N1CCC2(CC1)OCCO2,43*,14,2,120,-43,-3
CCC(=O)N1c2ccc(S(=O)(=O)CCC(=O)N3CCC4(CC3)OCCO4)cc2CC1C (configuration not stated),22,-26,-2,124,-22,40
Cc1nc2cc(C(=O)N3CCC4(CC3)OCCO4)ccc2n1-c1cccc(F)c1,-4,-7,3,122,4,-9
CC(C)N1C(=O)CCC1C(=O)N1CCC2(CC1)OCCO2 (configuration not stated),1,8,-4,107,-1,-7
Clc1cccc(Cl)c1C1N2CCCN12 (configuration not stated),14,-8,-2,122,-14,81*[fluorescence artefact?]
O=C(C1CCC(=O)N1Cc1ccccc1Cl)N1CCC2(CC1)OCCO2 (configuration not stated),.,.,-6,809*[fluorescence artefact?],.,-1
CC(C)CCn1c(=O)c(C(=O)Nc2ccccc2S(N)(=O)=O)c(O)c2ccccc21,-39,-9,12,131,39*,12
CC(=O)OC1(Cc2ccccc2)CN2CCC1c1ccccc12 (configuration not stated),6,5,-1,103,-6,-15
CCOc1ccccc1N1C(=O)NC(=O)C(CCc2ccncc2)(CCc2ccncc2)C1=O,-57,-21,-8,384*,?,-16
Cc1cc2c(s1)NC(=O)CN=C2c1cccs1,13,-46,-33,94,-13,3
CN1C(=O)c2ccccc2Sc2ccc(C(=O)N3CCC4(CC3)OCCO4)cc21,157*,-3,15,130,-157,9
O=c1c2ccccc2nc(-c2ccco2)n1-c1cccnc1,-4,84*,2,112,4,2
O=C1C2CCCN2C(c2cccc(Cl)c2)N1c1ccccn1 (configuration not stated),37,-57,9,114,-37,-3
CCCNS(=O)(=O)c1ccc(OCC(=O)N2CCN(C)CC2)cc1,25,88*,-28,113,-25,-24
COc1ccc(Cn2c(N)c(C(=O)NCc3ccco3)c3nc4ccccc4nc32)cc1,11,-2,73*,81,-11,39
Cc1ccccc1C1=NCC(=O)N(CC(=O)NCc2ccco2)c2sc3c(c21)CCCC3,10,-16,5,87,-10,0
CC1=CC(=C2C(=O)NC(=S)NC2=O)C=C(C(F)(F)F)N1C,11,2,52*[fluorescence artefact?],62,-11,63*[fluorescence artefact?]
CCOC(=O)c1c(N)n(Cc2ccco2)c2nc3ccccc3nc12,17,-7,14,88,-17,36
SMILES,NFkB transloc pot,IL1B cytotox,ERa SRC1 inh,ERa coact pot,NFkB transloc inh,ERb coact inh
CCCNC(=O)c1c(N)n(CC2CCCO2)c2nc3ccccc3nc12 (configuration not stated),6,-14,12,71,-6,15
Fc1ccccc1CCNCc1cccc(Cl)c1Cl,11,1,.,.,-10,.
CC(C)NS(=O)(=O)c1ccc(OCC(=O)N2CCN(Cc3ccccc3)CC2)cc1,11,-43,.,.,-11,.
CC12CN3CC(C)(CN(C1)C3c1ccncc1)C2=O (configuration not stated),-4,-21,-5,116,4,93*[fluorescence artefact?]
CC(C)OCCCNC(=O)c1c(N)n(CC2CCCO2)c2nc3ccccc3nc12 (configuration not stated),-97,90*,22,84,97*,7
Cc1cc(C)c(C2=NOC(O)(C(F)(F)F)C2)c(=O)[nH]1 (configuration not stated),-9,0,-5,101,9,-5
COCCCN1CCN(c2nnc3n2-c2sc(Br)cc2C(c2ccccc2Cl)=NC3)CC1,-4,10,.,.,4,.
CN(C)c1ccc(NC(=O)CN2C(=O)CN=C(c3ccccc3)c3ccccc32)cc1,14,-77,22,52,-14,53*[fluorescence artefact?]
O[C@@H]1CCCC[C@H]1N1CCC(c2ccccc2)CC1,19,-42,-18,109,-19,-2
COCC(C)OC(=O)c1c(N)n(Cc2ccco2)c2nc3ccccc3nc12 (configuration not stated),-3,11,7,84,3,58*[fluorescence artefact?]
CCN(CC)CCN=Cc1c(O)n(CCC2=CCCCC2)c(=O)[nH]c1=O,-26,89*,-4,98,26,6
CN1CCC2(CC1)NC(=O)C1=C(CN(C)CC1)N2,32,-9,10,108,-32,-5
O=c1[nH]c(=O)n(CCC2=CCCCC2)c(O)c1C=NCc1cccnc1,-8,26,-3,101,8,2
COc1ccc(CCNCc2ccccn2)cc1OC,-36,-8,-1,93,36*,-5
CC(=O)OC1N=C(c2ccccc2)c2cc(Br)ccc2N(C)C1=O (configuration not stated),5,30,.,.,-5,.
CCCCOP(=O)(OCCCC)/C(C#N)=C(/C)O,27,5,-2,91,-27,-5
Cc1ccc(CC2C(=O)N(C)C(=O)N(C)C2=O)s1,0,2,-4,111,0,-1
CCN(CC)C(=O)c1ccc(NC(=O)c2cccc(F)c2)cc1,11,3,.,.,-10,.
CN(C)c1ccc(NC(=O)CN2C(=O)CN=C(c3ccccc3)c3cc(Cl)ccc32)cc1,-6,4,33,52,6,37
O=C(COc1ccc(Cl)cc1)N1CCN(Cc2ccccc2)CC1,43*,-17,-1,104,-43,-2
O=C1CN=C(c2cccs2)c2c(sc3c2CCCC3)N1,15,-15,3,97,-15,64*[fluorescence artefact?]
O=C(c1ccc(CS(=O)(=O)c2ccccc2)o1)N1CCC2(CC1)OCCO2,1,4,46,33,-1,74*[fluorescence artefact?]
CCC12C=CCN3CCC4(c5cc(Br)c(OC)cc5N(C)C4C(O)(C(=O)OC)C1OC(C)=O)C32 (configuration not stated),40*,-20,.,.,-40,.
